The text below walks through data of PubChem BioAssay (Tox21).

For assay [1], the target named is Thyrotropin receptor (Homo sapiens) (UniProt P16473). The experiment in a line: qHTS assay to identify small molecule antagonists of the thyroid stimulating hormone receptor (TSHR) signaling pathway (AID 1259385; calls by dose curve; also: nearly all actives have a fitted effect of over 20% in size; also: potency is read from the fitted curve at half-maximal effect). The method in brief: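 TSHR-HEK293 cells (800/well) plated 18 h, then compounds with Ro20-1724 and TSH at 1.5 ng/mL final, 30 min at room temperature. cAMP quantified by HTRF (cAMP-d2/anti-cAMP-cryptate, 1 h); 15 concentrations in triplicate.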
Thyrotropin receptor (Homo sapiens), sequence (P16473 whole entry, looked up): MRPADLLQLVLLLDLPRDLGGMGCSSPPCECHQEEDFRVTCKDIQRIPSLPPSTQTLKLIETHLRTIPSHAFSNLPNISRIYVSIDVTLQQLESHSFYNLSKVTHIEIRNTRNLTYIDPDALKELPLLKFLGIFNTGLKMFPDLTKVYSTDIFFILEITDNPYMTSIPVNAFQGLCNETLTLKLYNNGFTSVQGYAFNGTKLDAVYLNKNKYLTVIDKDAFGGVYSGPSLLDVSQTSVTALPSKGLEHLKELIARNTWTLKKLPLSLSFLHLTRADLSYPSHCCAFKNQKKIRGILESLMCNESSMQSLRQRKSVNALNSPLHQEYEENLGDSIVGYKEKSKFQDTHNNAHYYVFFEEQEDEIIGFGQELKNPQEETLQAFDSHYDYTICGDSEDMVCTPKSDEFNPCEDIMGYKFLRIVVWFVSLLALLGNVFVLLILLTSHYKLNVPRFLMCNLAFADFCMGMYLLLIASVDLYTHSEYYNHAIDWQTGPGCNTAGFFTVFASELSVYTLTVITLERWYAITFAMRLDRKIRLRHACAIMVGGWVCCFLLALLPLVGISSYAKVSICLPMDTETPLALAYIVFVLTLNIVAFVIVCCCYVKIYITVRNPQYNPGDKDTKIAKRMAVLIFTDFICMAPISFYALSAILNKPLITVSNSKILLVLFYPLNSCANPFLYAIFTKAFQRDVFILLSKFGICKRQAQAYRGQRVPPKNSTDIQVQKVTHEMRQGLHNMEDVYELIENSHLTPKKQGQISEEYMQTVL
(qHTS replaces the single test concentration by a dilution series.)

Assay [2] is described as follows: qHTS assay to identify small molecule agonists of the estrogen receptor alpha (ER-alpha) signaling pathway in the presence of an antagonist - cell viability counter screen (AID 1259386).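 Also: series mostly up to about 92 µM; cells exposed to compounds for 22 h at 37 °C before the viability read; nearly all actives have a fitted effect of over 30% in size.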 The method in brief:
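Cytotoxicity was measured in parallel with the ERE-luciferase agonist screen, in the same wells. The cells were VM7Luc4E2, which endogenously express ER-alpha, and treatment was with compounds plus 10.0nM ICI-182,780 for 22hr.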

Assay [3] has as its target Progesterone receptor (Homo sapiens) (UniProt P06401). The experiment in a line: qHTS assay to identify small molecule agonists of the progesterone receptor (PR) signaling pathway (AID 1346784; calls by dose curve; also: nearly all actives have a fitted effect of over 30% in size). The method in brief:
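PR-UAS-bla HEK 293T cells carrying a UAS-driven beta-lactamase reporter were seeded in medium with 2% charcoal-stripped FBS, preincubated 6 hr at 37C, then exposed to compounds in DMSO for 16 hr; agonism was read by LiveBLAzer B/G FRET fluorescence.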

The target is the same in assay [4]. The experiment in a line: qHTS assay to identify small molecule antagonists of the progesterone receptor (PR) signaling pathway (AID 1346795; active = well fitted inhibition curve with a large enough effect in the signal ratio in the repeat runs, not every such curve was filed as active; the % refers to the signal ratio; also: potency is read from the fitted curve at half-maximal effect). A digest of the protocol:
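PR-UAS-bla HEK293T cells carrying a UAS-driven beta-lactamase reporter were plated in medium with 2% charcoal-stripped FBS and rested 6 hr at 37C. Compounds were added with 1 nM R5020 (final) for 16 hr, then FRET substrate loaded 2 hr at room temperature.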

The nature of assay [5]: qHTS assay to identify small molecule antagonists of the progesterone receptor (PR) signaling pathway - cell viability counter screen (AID 1346798). Also: nearly all actives have a fitted effect of over 50% in size. Also: potency is read from the fitted curve at half-maximal effect. A digest of the protocol:
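PR-UAS-bla HEK293T cells in medium with 2% charcoal-stripped FBS were treated with compounds plus R5020 for 16 hr at 37C. Cell viability was then read by CellTiter-Glo luminescence after 30 min at room temperature in the same wells.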

A short description of assay [6]: qHTS assay to identify small molecule agonists of the progesterone receptor (PR) signaling pathway - cell viability counter screen (AID 1346799; calls by dose curve; also: nearly all actives have a fitted effect of over 45% in size). A digest of the protocol:
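PR-UAS-bla HEK293T cells, 3,000 per well in medium with 2% charcoal-stripped FBS, were preincubated 6 hr at 37C, then exposed to compounds for 16 hr; viability was read as CellTiter-Glo luminescence after 30 min at room temperature.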

Assay [7] in a line: qHTS assay to identify small molecule agonists of the TGF-beta/Smad signaling pathway - cell viability counter screen (AID 1346829). Also: top concentration of the series differs between compounds; nearly all actives have a fitted effect of over 45% in size. The method in brief:
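Tox21 qHTS format: SBE-bla HEK 293T cells treated with DMSO-dissolved compounds for 5 hr; CellTiter-Glo luminescence after 30 min at room temperature.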

The nature of assay [8]: qHTS assay to identify small molecule agonists of the TGF-beta/Smad signaling pathway (AID 1346859; active = well fitted activation curve with a large enough effect in the signal ratio in the repeat runs, not every such curve was filed as active; the % refers to the signal ratio; also: series mostly up to about 77 µM). The method in brief: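 HEK 293T cells stably carrying a beta-lactamase reporter driven by the Smad binding element were seeded overnight, exposed to DMSO-dissolved compounds for 5 hr at 37 C, 5% CO2, then loaded with FRET substrate for 2 hr at room temperature.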
Assay [9] can be described thus: Human pregnane X receptor (PXR) small molecule agonists, qHTS cell viability counter screen (AID 1346977). Also: nearly all actives have a fitted effect of over 50% in size. Also: potency is read from the fitted curve at half-maximal effect. A digest of the protocol:
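PXR-Luc HepG2 cells in medium with 5% charcoal-stripped FBS were pre-incubated 5hr, then exposed to compounds for 24hr at 37C. Viability was read in the same wells by CellTiter-Fluor fluorescence, reagent added after 23hr with a 1hr incubation.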

Assay [10] can be described thus: Caspase-3/7 induction in HepG2 cells by small molecules, qHTS assay (AID 1346978). Also: nearly all actives have a fitted effect of over 15% in size. A digest of the protocol:
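Wild-type HepG2 cells, 2,000/well, settled 5 hr at 37 C and 5% CO2, then compound-treated for 17 hr; caspase-3/7 activity read by luminescent Caspase-Glo 3/7 after 30 min at room temperature.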

The nature of assay [11]: Caspase-3/7 induction in CHO-K1 cells by small molecules, qHTS cell viability counter screen (AID 1346979). Also: nearly all actives have a fitted effect of over 35% in size. Also: potency is read from the fitted curve at half-maximal effect. A digest of the protocol:
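Wild-type CHO-K1 cells were seeded at 1,500 per well, rested 5hr at 37 C, then exposed to compounds in DMSO. After 16hr, CellTiter-Fluor reagent was added and fluorescence read 1hr later as the viability measure.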

Assay [12] can be described thus: Caspase-3/7 induction in HepG2 cells by small molecules, qHTS cell viability counter screen (AID 1346981). Also: nearly all actives have a fitted effect of over 30% in size. Also: potency is read from the fitted curve at half-maximal effect. A digest of the protocol: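 Cell viability is measured as a cytotoxicity counter screen alongside the Caspase-Glo 3/7 readout in identical wells. Wild-type HepG2 cells are treated with test compounds for 16 hr at 37 C before CellTiter-Fluor addition and a 1-hr incubation.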

The target of assay [13] is Nuclear receptor subfamily 1 group I member 2 (Homo sapiens) (UniProt O75469). The experiment in a line: Human pregnane X receptor (PXR) small molecule agonists, qHTS assay (AID 1346982). Also: nearly all actives have a fitted effect of over 35% in size. The method in brief:
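Cells: HepG2 stably carrying PXR-Luc. Medium held 5% charcoal-stripped FBS. Compounds in DMSO added after 5 hr plating, incubated 24 hr, then luminescence quantified with ONE-Glo.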

Assay [14] in a line: qHTS assay to identify small molecule antagonists of the TGF-beta/Smad signaling pathway - cell viability counter screen (AID 1346824). Also: nearly all actives have a fitted effect of over 50% in size. The method in brief:
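SBE-bla HEK 293T cells, incubated overnight, then compound plus 0.25 ng/mL TGF-beta1 (stock added) for 5 hr at 37 C. Viability was read in the same wells by CellTiter-Glo luminescence after 30 min at room temperature.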

Assay [15] can be described thus: Caspase-3/7 induction in CHO-K1 cells by small molecules, qHTS assay (AID 1346980). Also: nearly all actives have a fitted effect of over 15% in size. The method in brief: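 Wild-type CHO-K1 cells exposed to compounds for 17hr at 37 C, 5% CO2. Caspase-3/7 activity then measured by Caspase-Glo 3/7 luminescence after 30min at room temperature.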
The target in assay [16] is Nuclear receptor subfamily 1 group I member 2 (Rattus norvegicus) (UniProt Q9R1A7). The experiment in a line: Rat pregnane X receptor (rPXR) activation by small molecules, qHTS assay (AID 1346983). Also: nearly all actives have a fitted effect of over 20% in size. The conditions noted are these: rPXR luciferase reporter cells, One-Glo luminescence, 24 h; max activation: stronger effect = higher value. A digest of the protocol: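 Cell-based rPXR activation assay: rPXR cells, 2,000 per well, rested 5hr at 37 C, then exposed to compounds in DMSO for 24 hr at 37 C. Luciferase activity read by One-Glo luminescence after 30 min at room temperature.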
Nuclear receptor subfamily 1 group I member 2 (Rattus norvegicus), sequence (Q9R1A7 whole entry, looked up): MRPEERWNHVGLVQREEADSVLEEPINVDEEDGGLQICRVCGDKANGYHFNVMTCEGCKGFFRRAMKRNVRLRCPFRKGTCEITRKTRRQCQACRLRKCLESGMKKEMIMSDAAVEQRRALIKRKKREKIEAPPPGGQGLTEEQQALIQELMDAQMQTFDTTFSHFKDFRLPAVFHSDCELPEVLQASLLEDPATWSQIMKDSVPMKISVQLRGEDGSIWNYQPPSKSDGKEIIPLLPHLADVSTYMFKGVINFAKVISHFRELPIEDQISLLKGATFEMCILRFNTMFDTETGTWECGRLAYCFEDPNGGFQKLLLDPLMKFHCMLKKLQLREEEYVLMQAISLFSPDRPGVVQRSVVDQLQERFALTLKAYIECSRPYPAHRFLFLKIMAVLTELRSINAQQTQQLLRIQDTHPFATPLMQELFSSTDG

For assay [17], the target named is Nuclear receptor subfamily 1 group I member 2 (Homo sapiens) (UniProt O75469). Put plainly: CYP3A4 induction through human pregnane X receptor (PXR) by small molecules, qHTS assay (AID 1346984). Also: nearly all actives have a fitted effect of over 40% in size. A digest of the protocol:
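Quantitative HTS in DPX-2 cells, i.e. HepG2 transfected with PXR response element and CYP3A4-promoter luciferase. Compounds in DMSO incubated 24hr at 37C; then P450-Glo CYP3A4 substrate, 3uM final, 3hr; One-Glo luminescence.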

For assay [18] the target is unchanged. Put plainly: Human pregnane X receptor (PXR) activation by small molecules, qHTS assay (AID 1346985). Also: nearly all actives have a fitted effect of over 40% in size. The method in brief:
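DPX-2 cells (HepG2 co-transfected with a PXR response element and a CYP3A4-promoter luciferase construct) were seeded at 2,000 per well, rested 5 hr at 37C, then exposed to DMSO-dissolved compounds for 24 hr. Activation was read as luciferase luminescence.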

Assay [19] has as its target Thyrotropin-releasing hormone receptor (Homo sapiens) (UniProt P34981). The experiment in a line: qHTS assay to identify small molecule antagonists of the thyrotropin-releasing hormone receptor (TRHR) signaling pathway (AID 1346877; active = well fitted inhibition curve with a large enough effect in the repeat runs, not every such curve was filed as active; also: series mostly up to about 51 µM). A digest of the protocol: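 Antagonism is measured as suppression of the calcium response to 1 nM TRH in TRHR-HEK293 cells that have been dye-loaded for 2 h at 37 °C after overnight plating. Each compound is tested at 15 concentrations in triplicate.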

Assay [20] has the same target. Put plainly: qHTS assay to identify small molecule agonists of the thyrotropin-releasing hormone receptor (TRHR) signaling pathway (AID 1346891; calls by dose curve; also: series mostly up to about 58 µM). The method in brief: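 TRHR-expressing HEK293 cells were plated 18 h at 37 °C/5% CO2, loaded with calcium dye 2 h at 37 °C, then given compound in DMSO; fluorescence was read kinetically for 3 min at 1 s intervals.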

A number with no mark means an inactive call. Records with an inconclusive call do not appear. Calls of active or inactive are those of the source. Unless noted, calls follow the shape of the dose curve; as a rule, active = well fitted curve in the direction sought with a large enough effect in the repeat runs; inconclusive = weak or mixed curves; inactive = no such curve, though single readings can be large; an effect the other way counts as inactive or inconclusive.
% is scaled to controls: 0 for no effect and ±100 for the full control effect.

Thyrotropin-releasing hormone receptor (Homo sapiens), sequence (P34981 whole entry, looked up): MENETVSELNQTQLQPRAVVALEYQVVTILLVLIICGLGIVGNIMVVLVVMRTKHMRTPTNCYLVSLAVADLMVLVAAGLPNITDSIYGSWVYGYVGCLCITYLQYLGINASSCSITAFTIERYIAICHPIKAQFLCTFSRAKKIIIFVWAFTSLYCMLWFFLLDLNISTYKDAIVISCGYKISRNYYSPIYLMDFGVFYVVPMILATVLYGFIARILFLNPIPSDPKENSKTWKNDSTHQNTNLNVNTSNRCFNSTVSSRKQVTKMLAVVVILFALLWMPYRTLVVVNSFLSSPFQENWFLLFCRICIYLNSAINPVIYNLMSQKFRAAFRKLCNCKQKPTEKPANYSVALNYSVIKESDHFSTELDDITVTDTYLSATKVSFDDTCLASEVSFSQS
Nuclear receptor subfamily 1 group I member 2 (Homo sapiens), sequence (O75469 whole entry, looked up): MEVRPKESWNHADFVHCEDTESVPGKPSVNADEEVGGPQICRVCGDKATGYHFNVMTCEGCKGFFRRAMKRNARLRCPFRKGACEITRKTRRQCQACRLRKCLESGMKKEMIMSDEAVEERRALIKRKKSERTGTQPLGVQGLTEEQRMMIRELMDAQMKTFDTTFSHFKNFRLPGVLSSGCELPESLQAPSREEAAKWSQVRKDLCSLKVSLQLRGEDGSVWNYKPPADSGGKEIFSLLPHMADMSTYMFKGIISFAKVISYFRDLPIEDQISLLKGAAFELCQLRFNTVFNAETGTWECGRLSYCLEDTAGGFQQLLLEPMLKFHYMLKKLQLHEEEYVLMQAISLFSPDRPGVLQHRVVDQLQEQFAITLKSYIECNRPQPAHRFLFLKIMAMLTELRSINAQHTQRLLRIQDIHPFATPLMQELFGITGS
Progesterone receptor (Homo sapiens), sequence (P06401 whole entry, looked up): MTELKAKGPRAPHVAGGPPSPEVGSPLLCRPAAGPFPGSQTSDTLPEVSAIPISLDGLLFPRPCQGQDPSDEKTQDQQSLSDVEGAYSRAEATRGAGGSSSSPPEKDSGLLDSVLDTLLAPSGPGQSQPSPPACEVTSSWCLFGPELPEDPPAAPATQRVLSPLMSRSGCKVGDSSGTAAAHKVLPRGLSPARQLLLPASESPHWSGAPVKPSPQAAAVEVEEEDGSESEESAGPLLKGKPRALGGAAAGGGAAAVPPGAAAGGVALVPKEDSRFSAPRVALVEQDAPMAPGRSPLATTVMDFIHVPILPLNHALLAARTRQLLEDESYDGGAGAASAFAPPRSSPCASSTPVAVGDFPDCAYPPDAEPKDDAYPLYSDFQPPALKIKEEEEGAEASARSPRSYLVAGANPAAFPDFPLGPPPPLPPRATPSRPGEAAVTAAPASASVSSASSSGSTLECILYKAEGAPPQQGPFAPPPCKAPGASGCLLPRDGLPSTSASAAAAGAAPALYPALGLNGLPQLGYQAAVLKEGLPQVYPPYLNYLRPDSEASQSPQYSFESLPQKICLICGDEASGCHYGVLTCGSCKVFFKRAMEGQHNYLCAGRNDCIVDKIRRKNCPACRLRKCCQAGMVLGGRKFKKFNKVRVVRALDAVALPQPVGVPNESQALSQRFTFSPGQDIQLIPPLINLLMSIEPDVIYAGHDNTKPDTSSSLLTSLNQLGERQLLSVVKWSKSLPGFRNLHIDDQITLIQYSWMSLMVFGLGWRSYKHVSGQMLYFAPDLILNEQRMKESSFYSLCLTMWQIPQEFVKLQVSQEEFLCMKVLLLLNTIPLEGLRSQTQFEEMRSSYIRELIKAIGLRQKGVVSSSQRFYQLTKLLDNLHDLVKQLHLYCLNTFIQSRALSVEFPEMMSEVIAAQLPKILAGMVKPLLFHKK

Turning to `CCC1CO1` (stereo unspecified), the Potency result in assay [1], in [2], in [3], in [4], in assay [5] and in assay [6] was “inactive” in each case. Besides, the Potency entry in [7], in [8], in [9], in assay [10], in assay [11] and in assay [12] was “inactive” each time. Further, in assay [13], the Potency result was “inactive”.
For `O=C(O)CCC(=O)C(=O)O`, the Potency result in assay [1], in [2], in [3], in [4], in assay [5] and in assay [14] was “inactive” throughout. The Potency result in assay [7], in assay [8], in [9], in assay [10], in assay [11] and in [15] was “inactive” each time. The Potency entry in assay [12], in assay [13], in [17] and in assay [18] was “inactive” each time. Besides, the max activation in [16] was -0.816%.
Take `CCOC(=O)c1ccc(O)c(O)c1`: the Potency entry in assay [1], in assay [2], in [3], in assay [4], in assay [5] and in assay [14] was “inactive” throughout. Besides, the Potency result in [7], in assay [8], in [10], in assay [11], in assay [15] and in assay [12] was “inactive” in each case. Besides, the Potency result in assay [13] is “inactive”.
For `C[C@@H]1CN(CCCn2c3ccccc3c3ccccc32)C[C@H](C)N1`, the Potency is 33.5 µM (active) in [1]; 29.8 µM (active) in assay [4]; 11.9 µM (active) in assay [5]; 29.8 µM (active) in assay [9]; 29.8 µM (active) in [11]; 29.8 µM (active) in assay [12]. Besides, the Potency result in assay [2], in assay [3], in assay [14], in assay [7], in assay [8] and in assay [20] was “inactive” each time. Further, in [13], the Potency result is “inactive”. Besides, in assay [19], the compound was called inactive. Also, the max activation in [16] was -9.24%.
Turning to `CCC1NC(=O)c2cc(S(N)(=O)=O)c(Cl)cc2N1` (stereo unspecified), the Potency entry in [1], in [2], in assay [3], in [4], in assay [5] and in assay [14] was “inactive” throughout. Moreover, the Potency result in assay [7], in assay [8], in [20], in assay [9], in assay [10] and in [11] was “inactive” throughout. For the same compound, the Potency result in [15] and in assay [12] was “inactive” throughout. Also, the call in [19] was inactive.
Take `Cc1cscn1`: the Potency result in assay [1], in assay [2], in assay [3], in assay [4], in assay [5] and in assay [14] was “inactive” each time. For the same compound, the Potency result in [7], in assay [8], in assay [9], in assay [10], in assay [11] and in [15] was “inactive” each time. Also, the Potency result in assay [12] and in [13] was “inactive” throughout.
In the case of `C[C@H]1C[C@H](O)c2ccsc2S1(=O)=O`, the Potency result in [1], in assay [2], in assay [3], in assay [4], in [5] and in assay [6] was “inactive” each time. Moreover, the Potency result in assay [8], in assay [20], in [9], in assay [10], in assay [15] and in [12] was “inactive” each time. The Potency result in [13] was “inactive”. For the same compound, in assay [19], the call was inactive.
